Drawing on PubChem BioAssay, this text covers composite z-score and z-score for 5 molecules.

Molecules are shown by their SMILES. The source made the active and inactive calls.

The test system of test [1] is Plasmodium falciparum Sir2 (PF13_0152, Sir2A). The test can be described thus: Plasmodium falciparum Sir2A binding compounds – biochemical, small-molecule microarray, 635 nm fluorescence, primary screen (AID 1098).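 Further: score merges spot fluorescence intensity with its signal-to-noise ratio.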 The note with it: fluorescence 635 nm, higher = more signal.
A short description of test [2]: probe aDKK1 binding to arrayed compounds – biochemical, biotinylated probe, 635/667 nm fluorescence, primary screen (AID 1099).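 Further: score merges 667nm spot fluorescence with signal to noise across triplicate slides.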 The note with it: small-molecule microarray, higher = more signal.
Test [3] can be described thus: probe aCHRDL2 binding to arrayed compounds – biochemical, biotinylated probe, 635/667 nm fluorescence, primary screen (AID 1100). To be noted: small-molecule microarray, higher = more signal.
A short description of test [4]: change in splice reporter luminescence, either direction, cell-based, HEK293, spliceosome inhibition project, primary screen (AID 1101).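 Further: HEK293 cells carrying a splicing-competent luciferase reporter gene; test concentration not given here.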 To be noted: HEK293 splicing luciferase reporter, 24 h, higher = more signal, called active from +8 up or from −8 down. Background: Reporter assays use an easily measured gene product as a stand-in for the process of interest.
Test [5] addresses Fibroblast growth factor 10 (Homo sapiens) (UniProt O15520). Kind of test: compounds binding fibroblast growth factor 10 – biochemical, small-molecule microarray, 635 nm fluorescence, primary screen (AID 1102). To be noted: FGF10 binding, fluorescence 635 nm, higher = more signal.
The test system of test [6] is glycogen synthase kinase-3 (GSK3A per assay name; protocol says GSK3B). Kind of test: compounds binding glycogen synthase kinase-3 – biochemical, small-molecule microarray, 635 nm fluorescence, GSK3A, primary screen (AID 1103). Further: the record names both GSK3A and GSK3B. The note with it: fluorescence 635 nm, higher = more signal.
The target of test [7] is Epidermal growth factor receptor (Homo sapiens) (UniProt P00533). Kind of test: compounds binding epidermal growth factor receptor – biochemical, small-molecule microarray, 635 nm fluorescence, primary screen (AID 1104).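 Further: score merges 667 nm emission intensity with spot signal to noise over triplicate slides.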 The note with it: EGFR binding, higher = more signal.
Sequence of Epidermal growth factor receptor (Homo sapiens) (P00533 whole entry, looked up): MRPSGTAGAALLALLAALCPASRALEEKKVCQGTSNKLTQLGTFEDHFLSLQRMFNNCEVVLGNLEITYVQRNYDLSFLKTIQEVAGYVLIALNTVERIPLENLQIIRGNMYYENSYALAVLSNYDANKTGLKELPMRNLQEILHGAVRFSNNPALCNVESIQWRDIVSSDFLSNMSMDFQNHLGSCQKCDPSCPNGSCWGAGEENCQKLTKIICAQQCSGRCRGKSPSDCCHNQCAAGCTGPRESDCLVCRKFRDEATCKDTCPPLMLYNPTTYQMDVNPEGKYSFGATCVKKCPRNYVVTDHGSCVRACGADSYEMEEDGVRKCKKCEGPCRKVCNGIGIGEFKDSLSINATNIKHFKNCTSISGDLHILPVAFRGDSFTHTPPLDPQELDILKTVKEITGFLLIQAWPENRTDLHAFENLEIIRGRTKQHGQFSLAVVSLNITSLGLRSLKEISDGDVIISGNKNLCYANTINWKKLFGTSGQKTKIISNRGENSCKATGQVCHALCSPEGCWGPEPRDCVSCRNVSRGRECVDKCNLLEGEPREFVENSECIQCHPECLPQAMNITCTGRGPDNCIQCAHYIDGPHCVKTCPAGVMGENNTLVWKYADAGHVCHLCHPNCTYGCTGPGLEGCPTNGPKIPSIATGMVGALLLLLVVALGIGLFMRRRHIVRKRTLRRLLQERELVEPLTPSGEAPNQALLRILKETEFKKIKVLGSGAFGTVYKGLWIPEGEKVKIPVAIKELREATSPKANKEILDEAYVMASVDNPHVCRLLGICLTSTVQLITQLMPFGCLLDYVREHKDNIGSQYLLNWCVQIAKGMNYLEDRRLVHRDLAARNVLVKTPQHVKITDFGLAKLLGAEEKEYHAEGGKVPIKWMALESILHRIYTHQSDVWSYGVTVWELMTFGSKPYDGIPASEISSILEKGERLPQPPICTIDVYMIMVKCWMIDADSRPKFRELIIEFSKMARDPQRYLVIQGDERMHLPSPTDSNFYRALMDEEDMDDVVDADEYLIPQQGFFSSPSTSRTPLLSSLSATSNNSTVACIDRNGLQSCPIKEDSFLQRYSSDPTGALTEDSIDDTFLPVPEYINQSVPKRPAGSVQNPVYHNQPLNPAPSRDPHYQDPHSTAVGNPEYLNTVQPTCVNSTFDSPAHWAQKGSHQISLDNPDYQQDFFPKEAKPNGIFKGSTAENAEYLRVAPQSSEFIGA
For test [8], the target named is Follistatin-related protein 3 (Homo sapiens) (UniProt O95633). Kind of test: compounds binding follistatin-related protein 3 – biochemical, small-molecule microarray, 635 nm fluorescence, primary screen (AID 1105).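 Further: score merges emission near 667 nm and signal to noise per printed spot across three slides.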 The note with it: FSTL3 binding, higher = more signal.
Sequence of Follistatin-related protein 3 (Homo sapiens) (O95633 whole entry, looked up): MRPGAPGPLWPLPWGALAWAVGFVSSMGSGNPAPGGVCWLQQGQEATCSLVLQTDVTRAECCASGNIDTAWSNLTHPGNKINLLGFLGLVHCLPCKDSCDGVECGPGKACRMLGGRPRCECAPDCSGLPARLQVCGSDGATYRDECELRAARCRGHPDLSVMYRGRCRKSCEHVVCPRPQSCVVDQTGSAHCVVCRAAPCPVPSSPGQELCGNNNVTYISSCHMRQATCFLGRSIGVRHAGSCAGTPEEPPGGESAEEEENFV
In test [9] the target is Dickkopf-related protein 1 (Homo sapiens) (UniProt O94907). Kind of test: small molecules binding DKK1 protein – biochemical, small-molecule microarray, 635 nm fluorescence scan, primary screen (AID 1106).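 Further: score merges emission near 667 nm with signal to noise over three replicate slides.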 The note with it: higher = more signal.
Sequence of Dickkopf-related protein 1 (Homo sapiens) (O94907 whole entry, looked up): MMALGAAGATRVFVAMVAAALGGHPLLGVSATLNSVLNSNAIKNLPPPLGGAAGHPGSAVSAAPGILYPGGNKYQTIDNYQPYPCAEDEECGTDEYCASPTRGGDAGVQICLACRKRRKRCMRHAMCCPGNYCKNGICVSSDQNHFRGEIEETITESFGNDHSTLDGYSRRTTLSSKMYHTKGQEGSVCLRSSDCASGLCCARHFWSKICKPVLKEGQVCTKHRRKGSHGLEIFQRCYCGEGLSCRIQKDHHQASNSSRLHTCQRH
Test [10] concerns Inhibin beta A chain (activin A). The test can be described thus: small molecules binding activin A – biochemical, small-molecule microarray, 635 nm fluorescence scan, primary screen (AID 1107).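 Further: mouse activin A protein probed at 4.33 µg/mL on printed slides; score merges bound-protein fluorescence near 667 nm with spot signal-to-noise.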 The note with it: INHBA, higher = more signal.
Test [11] concerns Human papillomavirus type 1a protein E7 (residues 44-93). Kind of test: small molecules binding HPV E7 44-93 – biochemical, small-molecule microarray, residues 44-93, 635 nm fluorescence, primary screen (AID 1108).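 Further: E7 fragment applied at 1 µg/mL in TBST for 1 h at 4 C; score combines spot fluorescence with its signal to noise ratio.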 To be noted: fluorescence 635 nm, higher = more signal.
A short description of test [12]: hepatitis C replication reporter changes, two-sided – Huh7 cells, luciferase reporter, HCV replication inhibitor project, primary screen (AID 1109).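 Further: huh7 hepatoma cells harbouring a luciferase neomycin HCV replicon reporter; luciferase luminescence as measure of HCV replicon replication; test concentration not given here.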 The note with it: Huh7 HCV replicon luciferase reporter, 48 h; higher = more signal.
Test [13] deals with Left-right determination factor 2 (Homo sapiens) (UniProt O00292). Kind of test: small molecules binding LEFTY2 protein – biochemical, small-molecule microarray, 635 nm fluorescence scan, primary screen (AID 1110). To be noted: higher = more signal.
Sequence of Left-right determination factor 2 (Homo sapiens) (O00292 whole entry, looked up): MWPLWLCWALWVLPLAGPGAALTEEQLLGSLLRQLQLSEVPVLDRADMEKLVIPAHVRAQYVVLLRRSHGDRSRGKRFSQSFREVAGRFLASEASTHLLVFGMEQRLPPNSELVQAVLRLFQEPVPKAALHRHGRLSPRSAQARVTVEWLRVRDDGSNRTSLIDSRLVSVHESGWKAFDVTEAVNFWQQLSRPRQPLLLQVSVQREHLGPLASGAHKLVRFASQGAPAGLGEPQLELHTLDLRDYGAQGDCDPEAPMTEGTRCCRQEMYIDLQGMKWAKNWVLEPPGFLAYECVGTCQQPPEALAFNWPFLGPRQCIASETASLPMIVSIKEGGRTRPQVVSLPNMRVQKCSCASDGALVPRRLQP
In test [14] the target is Calmodulin-1 (Homo sapiens) (UniProt P0DP23). Kind of test: small molecules binding calmodulin-1 with EGTA – biochemical, small-molecule microarray, Cy5-labelled CALM1, profiling panel (AID 1111).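 Further: labelled calmodulin applied in Tris saline Tween buffer holding calcium plus EGTA and DTT.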 The note with it: Cy5-CALM1 binding fluorescence, higher = more signal.
For test [15] the target is unchanged. The test can be described thus: small molecules binding Ca-loaded calmodulin-1 – biochemical, small-molecule microarray, Cy5-labelled CALM1, plus calcium, artefact control for SMM control-protein annotation, profiling panel (AID 1112).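 Further: score merges spot fluorescence with signal to noise from triplicate slides.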 The note with it: Cy5-CALM1 binding fluorescence, higher = more signal.
The nature of test [16]: probe aWnt5a binding to arrayed compounds – biochemical, biotinylated probe, 635/667 nm fluorescence, primary screen (AID 1113).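 Further: score merges 667 nm fluorescence intensity with signal-to-noise per printed feature.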 The note with it: small-molecule microarray, higher = more signal.
A short description of test [17]: probe aShh binding to arrayed compounds – biochemical, biotinylated probe, 635/667 nm fluorescence, primary screen (AID 1114).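 Further: probe is biotin-labelled aShh protein from a stem cell growth factor screen; measures binding of labelled protein to compounds printed on the slide; score merges feature fluorescence at 667 nm with signal-to-noise.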 The note with it: small-molecule microarray, higher = more signal.
Test [18] can be described thus: probe aNog binding to arrayed compounds – biochemical, biotinylated probe, 635/667 nm fluorescence, primary screen (AID 1115).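 Further: probe is biotinylated aNog protein used at 0.15 µg/mL for 1 h at 4 C; z-score combines 667 nm fluorescence of each spot with its signal to noise.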 The note with it: small-molecule microarray, higher = more signal.
Test [19] has as its target Torsin-1A-interacting protein 1 (Homo sapiens) (UniProt Q5JTV8). Kind of test: compound microarray binding of lysate hLAP1 – cell lysate, small-molecule microarray, COS7 lysate, 635/667 nm fluorescence, primary screen (AID 1116). To be noted: 635 nm fluorescence, higher = more signal.
Test [20] concerns the target Alpha-bungarotoxin (Bungarus multicinctus) (UniProt P60615). The test can be described thus: compounds binding labelled alpha-BTX control protein – biochemical, small-molecule microarray, Alexa647 label, 635/667 nm fluorescence, artefact control for SMM control protein annotation, profiling panel (AID 1117). To be noted: alpha-BTX-A647 binding fluorescence, higher = more signal.

Sequence of Torsin-1A-interacting protein 1 (Homo sapiens) (Q5JTV8 whole entry, looked up): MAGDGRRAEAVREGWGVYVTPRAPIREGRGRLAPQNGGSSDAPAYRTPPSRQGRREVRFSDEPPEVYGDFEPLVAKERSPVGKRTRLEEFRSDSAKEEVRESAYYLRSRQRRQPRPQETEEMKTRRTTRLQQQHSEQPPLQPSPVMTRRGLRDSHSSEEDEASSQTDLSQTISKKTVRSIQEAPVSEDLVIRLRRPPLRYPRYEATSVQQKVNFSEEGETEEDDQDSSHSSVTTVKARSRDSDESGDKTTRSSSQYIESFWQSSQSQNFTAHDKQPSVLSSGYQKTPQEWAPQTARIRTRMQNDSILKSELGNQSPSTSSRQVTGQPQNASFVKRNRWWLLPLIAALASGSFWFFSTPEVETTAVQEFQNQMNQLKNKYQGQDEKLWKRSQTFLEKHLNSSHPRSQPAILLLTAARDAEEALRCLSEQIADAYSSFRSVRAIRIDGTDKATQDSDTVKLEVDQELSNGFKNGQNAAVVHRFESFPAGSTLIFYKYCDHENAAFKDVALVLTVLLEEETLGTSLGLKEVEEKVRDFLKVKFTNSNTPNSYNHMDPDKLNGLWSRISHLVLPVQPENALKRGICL
Sequence of Fibroblast growth factor 10 (Homo sapiens) (O15520 whole entry, looked up): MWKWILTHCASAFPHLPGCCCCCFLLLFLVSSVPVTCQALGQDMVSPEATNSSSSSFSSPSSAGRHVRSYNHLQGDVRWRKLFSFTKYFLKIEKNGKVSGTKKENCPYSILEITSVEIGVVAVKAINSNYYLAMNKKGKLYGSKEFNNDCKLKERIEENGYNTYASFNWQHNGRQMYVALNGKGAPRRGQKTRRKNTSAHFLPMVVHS
Sequence of Alpha-bungarotoxin (Bungarus multicinctus) (P60615 whole entry, looked up): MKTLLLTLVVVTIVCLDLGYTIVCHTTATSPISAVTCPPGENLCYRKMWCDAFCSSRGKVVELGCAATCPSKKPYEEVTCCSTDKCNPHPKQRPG

As for `COc1ccc(C(O)C2C=CC3C(=O)NC(=O)C3N2Nc2ccccn2)cc1` (stereo not given), the composite z-score in test [1] was 0.948; in [2] it was 0.422; in test [3], 0.267; in test [5] it was 0.257; in [6], -0.0877; in test [7] it was 0.686. For the same molecule, the composite z-score in [8] was 0.304; in test [9] it was 0.645; in test [10] it was 0.371; in test [11], -1.08; in test [13], 0.494; in test [14], -1.3. The composite z-score in test [15] was -0.498; in [16], 0.0158; in [17], -0.106; in test [18], 0.0861; in [19], 0.658; in test [20], -0.0568. For the same molecule, the figures for the z-score in [4] and in test [12] were 0.706 (inactive) and 0.824, respectively.

In the case of `C=CCOC(=O)[C@H]1[C@@H]2C(=O)O[C@@H](c3ccccc3)[C@@H](c3ccccc3)N2[C@@H](c2ccc(OCCOC(=O)[C@@H]3C[C@@H]4C(=O)N[C@@H](CCCC[N+](C)(C)C)C(=O)N4[C@@H]3c3ccc(O)cc3)cc2)[C@]12C(=O)Nc1ccccc12`, the composite z-score is 1.05 in test [1]; 0.415 in [2]; -0.372 in [3]; 0.805 in test [5]; 1.3 in test [6]; 0.383 in [7]. In addition, the composite z-score in test [8] was 1.24; in test [9], 0.716; in test [10], -0.0117; in test [11], 1.26; in test [13], 0.498; in test [14], -0.0632. The composite z-score is -0.499 in test [15]; -0.0398 in test [16]; 0.123 in [17]; -0.13 in [18]; 0.425 in [19]; 0.428 in test [20]. Further, the figures for the z-score in test [4] and in test [12] were -0.794 (inactive) and -1.11, respectively.

As for `COC(=O)[C@@]1(Cc2ccc(OC)cc2)[C@H]2c3cc(C(=O)N4CCCC4)n(Cc4ccccc4)c3C[C@H]2CN1C(=O)c1ccccc1`, the composite z-score was determined as 0.93 in test [1]; 2.64 in [2]; 1.31 in test [3]; 1.31 in [5]; 0.472 in test [6]; 0.801 in test [7]. The composite z-score is 0.413 in test [8]; -0.505 in test [9]; 0.651 in [10]; 1.16 in test [11]; 0.117 in test [13]; 2.3 in test [14]. Further, the composite z-score amounted to 0.817 in test [15]; 1.29 in test [16]; 2.49 in [17]; 2.87 in test [18]; 0.0976 in [19]; 0.75 in [20]. Besides, the z-score was -1.16 (inactive) in [4] and -1.76 in test [12].

As for `C=CCC(OC(C)=O)[C@@H]1[C@@H](N(Cc2cccc3ccccc23)C(=O)c2ccc(-c3ccccc3)cc2)c2cc(OCCCO)ccc2N1C(=O)Cc1ccc(OC)cc1` (stereo not given in full), the composite z-score was 0.283 in [1]; -0.0675 in test [2]; 0.0188 in [3]; 0.168 in [5]; 0.0341 in test [6]; 0.23 in [7]. Further, the composite z-score in test [8] came to 0.431; in test [9], 0.0533; in test [10], 0.884; in test [11], 0.144; in [13] it was 0.111; in [14] it was 0.617. For the same molecule, the composite z-score was 0.291 in test [15]; 0.0479 in test [16]; 0.149 in test [17]; -0.0907 in [18]; -0.0944 in test [19]; 0.373 in test [20]. Besides, the results for the z-score in [4] and in test [12] were -1.08 (inactive) and -1.36, respectively.

Turning to `COc1cc2c(cc1O)C=[N+](Cc1cccc(OC(F)(F)F)c1)CC2`, the composite z-score was 0.674 in [1]; -0.084 in test [2]; 0.39 in test [3]; -0.0931 in [5]; -0.104 in test [6]; 0.128 in [7]. The composite z-score is 0.534 in [8]; 0.141 in test [9]; 0.994 in test [10]; -1.28 in test [11]; -0.402 in [13]; -0.579 in [14]. The composite z-score in test [15] was -0.149; in [16], -0.158; in test [17], -0.206; in test [18], -0.294; in test [19], 0.15; in test [20], 0.0656. The z-score in test [4] was -0.663 (inactive); in test [12], -0.556.
